# DRD3 agonist – qHTS of D3 Dopamine Receptor Agonist: qHTS; D(3) dopamine receptor (Homo sapiens), P35462; D3R DiscoveRx beta-arrestin cells, luminescence, 90 min; max activation, %; 410,000 tested, 0.58% active; AID 652048, 2013; in the data active = max activation above about 30%; also: 0% is about no effect
# Target sequence (P35462 whole entry, looked up): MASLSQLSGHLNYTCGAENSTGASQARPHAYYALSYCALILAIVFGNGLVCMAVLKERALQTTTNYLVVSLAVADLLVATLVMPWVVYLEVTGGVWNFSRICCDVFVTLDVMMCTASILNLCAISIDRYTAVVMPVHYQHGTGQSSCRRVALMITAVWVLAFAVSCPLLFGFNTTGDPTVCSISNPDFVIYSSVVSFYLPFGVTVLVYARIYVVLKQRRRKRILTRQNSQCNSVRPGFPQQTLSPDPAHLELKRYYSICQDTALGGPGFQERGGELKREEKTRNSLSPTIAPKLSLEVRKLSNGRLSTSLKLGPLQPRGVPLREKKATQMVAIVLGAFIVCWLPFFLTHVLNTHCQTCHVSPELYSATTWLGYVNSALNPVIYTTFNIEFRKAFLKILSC
#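 Agonist mode: compounds and dopamine controls were applied to plated cells for 90 min at 37 degrees C after an overnight attachment at 1500 cells/well. Luminescent read-out followed 30 - 60 minutes at room temperature with DiscoveRx detection reagent.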
# DRD3 antagonist – qHTS of D3 Dopamine Receptor Antagonist: qHTS; AID 652054, 2013; D3R cells, DiscoveRx beta-arrestin luminescence, antagonist mode; active compounds read low; max response, negative = inhibition, %; 360,000 tested, 2.5% active; D(3) dopamine receptor (Homo sapiens), P35462; in the data active = max response below about -50%; inconclusive = no clear call, values can overlap the other calls; also: % is scaled to controls: 0 for no effect and ±100 for the full control effect
#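 Cells plated overnight at 1500 cells/well, then exposed to library compounds with dopamine controls for 90 minutes at 37 degrees C. DiscoveRx reagent added for 30–60 minutes at room temperature; luminescence read, quantitative HTS format.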
# GLP1R cytotox – qHTS of GLP-1 Receptor Inverse Agonists: Cytotox Screen | HEK293 cAMP-luciferase reporter cells, luminescence, 24 h | Potency, µM (titrated, usually from 38.3 µM), without a hit: top-dose activity change, negative = inhibition, hits mostly inhibitors | 410,000 tested, 0.13% active;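 also: loss of luciferase light is scored as toxicity; potency is read from the fitted curve at half-maximal effect; % is scaled to controls: 0 for no effect and ±100 for the full control effect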
#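 Cells in DMEM/10% Nu serum/1% pen-strep, 1536-well format. Pre-incubated 12 h, dosed with 23 nL compound, incubated a further 24 h. Luciferase detection, 12 min at room temp, luminescence.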
# GLP1R inv ag – qHTS of GLP-1 Receptor Inverse Agonists (Inhibition Mode) | Glucagon-like peptide 1 receptor (Homo sapiens), P43220 | HEK293 GLP-1R CRE-luciferase, luminescence, 24 h; GLP-1R form is constitutively active | Potency, µM (top dose mostly 38.3 µM), without a hit: at the highest dose activity change, negative = inhibition, actives largely listed as inhibitors | 410,000 tested, 1.6% active | AID 624417, 2012; also: potency is read from the fitted curve at half-maximal effect; % is scaled to controls: 0 for no effect and ±100 for the full control effect; nearly all actives have a fitted effect of over 55% in size
#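 Assay principle: reduced luminescence from a cAMP-responsive reporter in HEK293 cells co-expressing a constitutively active GLP-1R. Conditions: 24 hr compound incubation, 37 deg C, 5% CO2.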
# GLP1R ag – qHTS of GLP-1 Receptor Agonists | HEK293 GLP-1R CRE-luciferase, luminescence, 4-6 h; cells express a hypersensitive GLP-1R form | Potency, µM (top dose mostly 45.6 µM), inactives show top-dose activation, most hits filed as activators | 380,000 tested, 0.007% active; also: potency is read from the fitted curve at half-maximal effect; % of control where 0% means no effect
# ClpP mod – qHTS Assay for Activators of ClpP | ATP-dependent Clp protease proteolytic subunit (Bacillus subtilis (strain 168)), P80244 | purified B. subtilis ClpP, FRET peptide cleavage, 20 min | Potency, µM (doses to about 57.5 µM), without a hit: top-dose activity change, negative = active | 340,000 tested, 1.9% active; active = well fitted falling curve with a large enough effect; inconclusive = small, poorly fitted or top-dose-only effect; inactive = no such curve, though single readings can be large or run the other way; also: potency is read from the fitted curve at half-maximal effect; the source files actives as falling curves though it sought activators and does not explain the sign; nearly all actives have a fitted effect of over 65% in size
# Target sequence (P80244 whole entry, looked up): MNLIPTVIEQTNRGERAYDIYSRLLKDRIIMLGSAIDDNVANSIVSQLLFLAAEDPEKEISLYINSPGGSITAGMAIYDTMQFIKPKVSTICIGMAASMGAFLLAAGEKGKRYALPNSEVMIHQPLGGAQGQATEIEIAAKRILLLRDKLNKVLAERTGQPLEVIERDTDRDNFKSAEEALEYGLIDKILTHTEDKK
#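 Buffer: 100 mM Tris/HCl pH8, 100 mM KCl, 0.05% low protease BSA, 2.5% glycerol, 0.01% Tween-20. ClpP 10 microg/mL final; 20 min RT; delta FRET normalized to ADEP and DMSO controls.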
# Starred values were filed as active, the others as inactive; ? = inconclusive; . = not tested or not shown. An excerpt weighted towards active compounds, which were near 5.7% of everything screened. Unless noted, calls follow the shape of the dose curve; as a rule, active = well fitted curve in the direction sought with a large enough effect; inconclusive = small, poorly fitted or top-dose-only effect, or another doubt; inactive = no such curve, though single readings can be large; an effect the other way counts as inactive or inconclusive.
SMILES,DRD3 agonist,DRD3 antagonist,GLP1R cytotox,GLP1R inv ag,GLP1R ag,ClpP mod
Cc1ccc(Nc2nc(N)nc(CCl)n2)cc1,3,-8,-5%,?,17%,.
CCC(=O)N1c2ccccc2CC1C(=O)NCc1ccc(CC)cc1 (configuration not stated),5,.,7%,-12%,.,-1%
CCCCN1CCCC1C(=O)Nc1c(C)cc(C)cc1C (configuration not stated),-13,.,.,.,4%,.
Cc1ccccc1CN(C)C(C)C(=O)Nc1ccccc1F (configuration not stated),-10,-6,0%,8.9µM*,14%,1%
CN1CCN(S(=O)(=O)c2ccc(Cc3ccc(S(=O)(=O)N4CCN(C)CC4)cc3)cc2)CC1,1,2,-1%,5.6µM*,-9%,-1%
CCC(=O)Nc1nnc(-c2cccs2)s1,-3,11,4%,34%,2%,.
Cc1cc(Cl)c(OCCOCCN2CCC(C)CC2)c(Br)c1,-29,-56*,?,?,8%,-1%
Cc1ccccc1NC(=O)/C(=C/c1cccs1)NC(=O)c1ccco1,-11,-12,-19%,-23%,-1%,1%
COC(=O)C1=C(C)NC(C)=C(C(=O)OC)C1C(=O)OCC(=O)c1ccc(Br)cc1,5,13,4%,7%,5%,-4%
OC(COCc1cccs1)CN1CCN(c2cccc(Cl)c2)CC1 (configuration not stated),-6,-56*,-3%,0%,3%,?
COc1ccccc1NC(=O)C(C)N(C)CCOc1ccccc1 (configuration not stated),-7,2,20%,11µM*,17%,.
CO/N=C(/C(=O)N[C@@H]1C(=O)N2C(C(=O)O)=C(CSc3cnns3)CS[C@H]12)c1csc(N)n1,.,.,.,.,-4%,.
O=C(C[N+]12CN3CN(CN(C3)C1)C2)c1ccc(Br)cc1,.,.,.,.,.,-3%
Cc1cc(C)cc(Cn2cc(CN3CC(N4CCSCC4)CS3(=O)=O)nn2)c1 (configuration not stated),-1,-54*,1%,5%,2%,-3%
O=C(O)CSCCC(=O)Nc1ccc(F)cc1,41*,-18,-6%,1%,1%,1%
CC1CCCN(CCCNC(=O)c2cc3c(s2)-c2ccccc2OC3)C1 (configuration not stated),-15,?,-10%,8.9µM*,16%,.
Cc1cc(C)cc(SCc2noc(C(=O)NCC3CC3)c2C(=O)NCC2CC2)c1,19,2,-3%,8.9µM*,7%,0%
COc1ccc(NC(=S)N(CCCN2CCN(C)CC2)Cc2cccs2)cc1,-9,45,2%,-29%,7%,-4%
C[n+]1ccc(/C=N/Nc2nc(Cl)c(C#N)c(Cl)c2Cl)cc1,-19,?,10µM*,30%,-7%,-3%
CC(Cl)=CCn1c(NCCc2ccccc2)nc2c1c(=O)n(C)c(=O)n2C,11,75,6%,19%,-2%,0%
OC(c1ccc(F)cc1)c1nc(-c2ccc(Cl)cc2)cs1 (configuration not stated),-4,-30,1%,?,14%,-6%
CCOc1cccc(CC(=O)N2CCc3c([nH]c4ccccc34)C2c2ccc(Cl)cc2)c1OCC (configuration not stated),-6,.,-14%,10µM*,.,0%
Cc1ccc2nc(-c3ccc(-c4cccc(Cl)c4)cc3)c(NCc3ccccc3)n2c1,3,21,3%,-12%,4%,-28%
CN(C)c1ccc(Nc2nc(N)c3ccccc3n2)cc1,-1,-25,-12%,2µM*,-4%,.
CN1CC[n+]2cnc3ccccc3c21,-14,-10,6%,0%,-3%,28µM*
SMILES,DRD3 agonist,DRD3 antagonist,GLP1R cytotox,GLP1R inv ag,GLP1R ag,ClpP mod
COC(=O)c1[nH]c2ccc(C)cc2c1NC(=O)CN1CCN(C(=O)c2ccccc2)CC1,2,-18,?,-32%,0%,14µM*
Cc1oc2cc3oc(=O)c(CCC(=O)NCCc4ccccc4F)c(C)c3cc2c1C,-7,.,-10%,-10%,.,-21%
CC1=C/C(=N\OS(=O)(=O)c2ccccc2)C(C(C)C)=CC1=O,-4,-15,?,?,-32%,2%
CC(C)c1ccc(NC(=O)c2cc3c([nH]c2=O)CC(C)(C)CC3=O)cc1,.,.,.,.,.,0%
O=C(CCNS(=O)(=O)c1ccc(Br)s1)Nc1ccc(Cl)cc1,1,-52*,?,-1%,-3%,1%
Cc1cccc(N(C)C(CNS(=O)(=O)c2ccccc2)c2ccccc2)c1 (configuration not stated),4,.,4%,10µM*,.,-16%
CC(C)(C)N(C=C(Cl)Cl)C(=O)NC1CCCCC1,-2,-5,-6%,9%,-3%,67%
O=C(/C=C/c1cccc([N+](=O)[O-])c1)NC(=S)Nc1ccc(CN2CCOCC2)cc1,-56,-58*,-5%,12%,-2%,1%
CC(=O)NC(c1cccc(F)c1)c1nc(-c2cnn(C)c2)cs1 (configuration not stated),-25,-53*,2%,4%,0%,-1%
O=C(NCc1ccccc1)C(c1ccc(-c2ccccc2)cc1)N1CCN(C(=O)C2CCCO2)CC1 (configuration not stated),4,2,-27%,?,.,1%
CCN1CCSc2ccc(C(=O)NCc3cccc(F)c3)cc21,-8,9,2%,?,7%,5%
Cc1nnc(N2CCN(C(=O)Nc3cccc(C(F)(F)F)c3)CC2)c2nn(-c3ccccc3)c(C)c12,5,.,-7%,-7%,.,-11%
COCc1c(Br)c(C)nc2sc3c(=O)n(-c4cccc(Br)c4)nnc3c12,-12,.,19%,-2%,.,0%
CCS(=O)(=O)N1CCc2cc(C(=O)NCc3ccc(Cl)cc3)ccc21,-5,.,5%,-14%,.,0%
Cc1cccc(NC(=O)Cn2c(=O)oc3cc(S(=O)(=O)NCc4ccccc4)ccc32)c1,3,.,7%,-19%,.,3%
COc1ccccc1N1CCN(C(=O)CSc2nc3ccccc3nc2N2CCC(C)CC2)CC1,25,35,-1%,5µM*,9%,.
CN(C)c1ccc(CN2CCC(C(=O)NC(c3ccc(F)cc3)c3ccc4ccccc4n3)CC2)cc1 (configuration not stated),-23,-82*,?,?,3%,-3%
